Most compounds without a hit are left out; they make up all but 4% or so of the library.
tim10-1 inh: growth inhibitors of tim10-1 mutant yeast. actives 2.2% (n = 330,000). S. cerevisiae tim10-1 ts strain growth, BacTiter-Glo, 24 h. inhibition, % at 20 µM;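 active means inhibition of at least 40%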;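 further: mutant grown at 25 °C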
NALP1 yeast inh: NALP1 inhibition | AID 2071 | S. cerevisiae NALP1/ASC/caspase-1 growth, X-gal OD620, 72 h | actives 0.61% (n = 280,000) | inhibition, % at 10 µM; in the data active means inhibition mostly above about 24%, no sharp cut-off; inactive means mostly below about 32%
NLRP3 yeast inh: inhibitors of NALP3 inflammasome in yeast. Yeast reconstituted NLRP3/ASC/caspase-1, beta-gal luminescence, 24 h. inhibition, % at 10 µM. actives 0.39% (n = 330,000). AID 2825;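 active means inhibition of 50% or more; inactive means inhibition below 50%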
TIM10 inh: growth inhibitors of TIM10 yeast strain. S. cerevisiae TIM10 strain growth, BacTiter-Glo luminescence, 24 h. inhibition, % at 10 µM. actives 1.4% (n = 330,000). AID 463195;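 active means inhibition of 40% or more at the single tested concentration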;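 further: wild-type TIM10 isogenic control strain grown at permissive 25 °C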
tim23-1 inh: growth inhibitors of tim23-1 mutant yeast | inhibition, % at 20 µM | S. cerevisiae tim23-1 growth, BacTiter-Glo luminescence, 24 h | actives 1.3% (n = 330,000) | AID 463212;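 active means growth inhibition of the mutant yeast at or above 50%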;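 further: temperature-sensitive mutant grown at 25 °C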
Each line names hits and unclear results; the compound was inactive in the other large screens.

Cc1ccc(CN(C(=O)c2ccc([N+](=O)[O-])cc2)C2CCS(=O)(=O)C2)o1 (centres undefined)	none
CN1CCc2ccc(NC(=O)c3ccc(C(F)(F)F)cc3)cc2C1	none
Cc1cc(C(=O)Nc2cccc(C(=O)O)c2)c(C)o1	none
CC1(C)Cc2c(ccc3ccccc23)C(c2cc3ccccc3oc2=O)=N1	NALP1 yeast inh 34
CCOc1cccc2cc(C(=O)NCc3ccc(C)cc3)c(=N)oc12	none
Cn1ccnc1SCC(=O)Nc1nc2c(F)c(F)c(F)cc2s1	NALP1 yeast inh 36.3
CCCc1nnc(NC(=O)CN2C(=O)c3ccccc3C2=O)s1	NALP1 yeast inh 44
CC(C)n1cc(CNC(=O)C2CCC(=O)N(Cc3ccccc3F)C2)cn1 (centres undefined)	none
Cc1ccc(NC(=O)/C(Cl)=C/c2ccccc2)cc1C	NALP1 yeast inh 37
O=C(NN1CCCCC1)c1cnn2c(C(F)F)cc(-c3ccccc3)nc12	none
CCSc1nc2sccc2c(=O)n1-c1ccccc1	none
NC(=O)CN1C(=O)NC2(CCCc3ccccc32)C1=O (centres undefined)	NALP1 yeast inh 44.9
Cc1noc(NS(=O)(=O)c2ccc(NC(=O)CC(C)C)cc2)c1C	NALP1 yeast inh 37.9
c1ccc(-c2nnc(OCCN3CCOCC3)c3ccccc23)cc1	NALP1 yeast inh 42
COc1ccc(-c2csc(N3CCN(S(=O)(=O)c4ccc5c(c4)NC(=O)CO5)CC3)n2)cc1	none
O=C(CCCn1c(=S)[nH]c2cc3c(cc2c1=O)OCO3)NCc1ccccc1Cl	none
CC1(C)CN(C(Cc2ccccc2)C(N)=O)C1=O (centres undefined)	none
Cc1cc(NC(=O)C(C)SCC(=O)OCc2ccc(Cl)cc2Cl)no1 (centres undefined)	none (no result: NALP1 yeast inh)
O=C(CNC1CCCC1)Nc1ccc(N2CCCCCC2)cc1	NALP1 yeast inh 29.7
CC(C)(CO)NS(=O)(=O)c1ccc2c(c1)Cc1cc(S(=O)(=O)NC(C)(C)CO)ccc1-2	none
CC(C)NCCCCOc1ccc(Br)cc1Cl	NALP1 yeast inh 27.7
COc1ccc(C(=O)NCCC2=CCCCC2)cc1[N+](=O)[O-]	NALP1 yeast inh 35.0
Cc1nnn(C23CC4CC(CC(CC(=O)Nc5cccc(F)c5)(C4)C2)C3)n1	NALP1 yeast inh 28.9
O=C(c1cccc(Cl)c1)N1CCN(c2ncnc3c2cnn3-c2ccccc2)CC1	NALP1 yeast inh 24.8
CN1CCN(S(=O)(=O)c2cccc(C(=O)Oc3ccc(Br)cc3F)c2)CC1	none
COCCCC1CCN(Cc2cn[nH]c2-c2cc(OC)c(OC)c(OC)c2)CC1	NALP1 yeast inh 26
Cc1ccc(C)c(C2C(=O)c3ccccc3C2=O)c1	none
COc1ccc(C(=O)N2c3cc4c(cc3C(C)=CC2(C)C)OCO4)cc1	NALP1 yeast inh 26 (no result: tim10-1 inh, NLRP3 yeast inh, TIM10 inh, tim23-1 inh)
NC(=O)C1CCN(c2oc(/C=C/c3ccccc3)nc2S(=O)(=O)c2ccccc2)CC1	none
COc1cccc(/C=N/NC(=O)c2ccoc2C)c1	NALP1 yeast inh 36
COc1ccc(Nc2nccc(OC)c2C#N)cc1	none
COc1ccc(-n2cnc3cc(NCc4ccccn4)ccc32)cc1	none
CCN(CC)C(=O)c1sc(NC(=O)Cc2ccc(OC)cc2)c(C#N)c1C	NALP1 yeast inh 43
O=C(CN1CCN(c2ccccc2)CC1)c1ccc2cc[nH]c2c1	NALP1 yeast inh 37.7
O=C1CCc2cc(S(=O)(=O)N3CCC(C(=O)NC4CCCc5ccccc54)CC3)ccc2N1 (centres undefined)	none
O=C(O)c1cc(/C=C/c2ccc(N3CCOCC3)c([N+](=O)[O-])c2)nc2ccccc12	none (no result: NALP1 yeast inh)
O=C(NC(=S)Nc1ccccc1O)c1cncc(Br)c1	none (no result: NALP1 yeast inh)
CN1CCN(C(=S)Nc2ccc(Cl)c(Cl)c2)CC1	NALP1 yeast inh 48
CCC(c1nnnn1Cc1ccccc1)N1CCN(C(=O)c2ccco2)CC1 (centres undefined)	NALP1 yeast inh 33.9
CCN(Cc1ccccc1)C1CCN(Cc2ccc(SC)cc2)CC1	NALP1 yeast inh 28
COc1ccccc1C(=O)C1CCCN(C(=O)c2ccccc2C(C)=O)C1 (centres undefined)	NALP1 yeast inh 27.4
CCC(=O)Nc1ccc2ccccc2c1	none
CCc1ccc(C(=O)NNc2ccccc2F)cc1	none
CCc1c(C)nc(N2CCN(c3ccc(OC)cc3)CC2)[nH]c1=O	none
O=C(c1cc2cc(Cl)ccc2o1)N1CCCC1	NALP1 yeast inh 35.2
CC(C)(C)NS(=O)(=O)c1ccc(NC(=O)C2CC(=O)N(CCc3ccc(F)cc3)C2)cc1 (centres undefined)	none
CCN(CC(=O)Nc1ccc(NC(C)=O)cc1)C(=O)c1ccccc1SCc1c(C)noc1C	none (no result: NALP1 yeast inh)
CCOC(=O)COc1ccc2ccccc2c1/C=C/[N+](=O)[O-]	NALP1 yeast inh 79.2 (no result: tim10-1 inh, NLRP3 yeast inh, TIM10 inh, tim23-1 inh)
COc1ccccc1N1CCN(CCOc2c(OC)cccc2OC)CC1	NALP1 yeast inh 27.8
Cc1ccc(OCCCCNC2CCCC(C)C2C)c(C)c1 (centres undefined)	NALP1 yeast inh 30.4
COc1ccc(C2C3=C(N=C4SCC(=O)N42)c2ccccc2CC3)cc1 (centres undefined)	NALP1 yeast inh 38
CCOc1ccc(C(=O)COC(=O)c2nn(CC)c(=O)c3ccccc23)cc1	none (no result: NALP1 yeast inh)
Nc1c(-c2ccccc2)nc(Cl)nc1-c1ccccc1	NALP1 yeast inh 34
Cc1ccc(C)c(C(=O)CN2C3=NCCCN3c3ccccc32)c1	NALP1 yeast inh 33
COCCCN1CCN(C2Cc3ccccc3Sc3ccc(Cl)cc32)CC1 (centres undefined)	NALP1 yeast inh 53.6
CCOC(=O)/C(C#N)=N/Nc1ccccc1C#N	none (no result: NALP1 yeast inh)
O=C(c1ccc(C(F)(F)F)cc1)C1CCCN(C(=O)CCc2cnccn2)C1 (centres undefined)	NALP1 yeast inh 38
O=S(=O)(c1ccc(Br)cc1)N1CCn2c(nc3ccccc32)C1	none
O=C(CCCCC(=O)NCCc1ccccc1)NCCc1ccccc1	none
CC1CCN(C(C(=O)Nc2ccc(C(C)C)cc2)c2ccc3c(c2)OCO3)CC1 (centres undefined)	NALP1 yeast inh 37.8
COc1cccc(N2C(=O)C3C(C2=O)C3(c2ccccc2)c2ccccc2)c1 (centres undefined)	NALP1 yeast inh 31.9
COc1ccc(C(=O)N/N=C/c2sc3ccccc3c2O)cc1	none (no result: tim10-1 inh, NLRP3 yeast inh, TIM10 inh, tim23-1 inh)
O=C(CCN1C(=O)/C(=C\c2ccccc2Cl)SC1=S)N1CCN(c2ccccc2)CC1	NALP1 yeast inh 29
CCCNc1nc(Nc2ccc(C)cc2)nc(N2CCCC2)n1	NALP1 yeast inh 42.3
CCN1C(=O)/C(=C/N(C)c2ccccc2)OC1=S	none
COC(=O)c1ccccc1NC(=O)C/C(C)=N/NC(=O)CC#N	NALP1 yeast inh 33.6
CCCNC(=O)COc1coc(CN2CCN(c3ccccc3OC)CC2)cc1=O	none
Cc1nn(Cc2ccccc2)c2c1C(c1cccnc1)C(C#N)=C(N)O2 (centres undefined)	NALP1 yeast inh 41
O=C(O)c1ccc(Cl)c(NC(=S)NC(=O)c2ccccc2[N+](=O)[O-])c1	none
COc1cc2c(cc1OC)CN(C(=O)CCNC(=O)c1ccc(Br)cc1)CC2	none (no result: NALP1 yeast inh)

High-throughput results from PubChem BioAssay.
